Reference: PubChem BioAssay (Tox21)
Values joined by “and” are separate entries in the source; they are usually repeats but may differ in a detail not shown here. Equal values may be shown once. Results filed as inconclusive are left out. Where a call stands in place of a potency, no number is given. Active and inactive are the calls of the source. The call rests on the fitted dose curve; in most records, active means well fitted cell-killing curve with a large enough effect in the repeat runs; inconclusive means weak or mixed curves, or effect the other way; inactive means flat fitted curve, though single readings scatter.

Experiment: cAMP Responsive Elements (CRE) small molecule agonists, cell-based qHTS assay: qHTS cell viability counter screen (AID 2060914);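 further: viability read after 3 h of compound exposure; nearly all actives have a fitted effect of over 50% in size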
Settings: CRE-bla HEK293T viability, CellTiter-Glo luminescence, 5 h; series mostly up to 92.4 µM
Excerpt: National Center for Advancing Translational Sciences [NCATS]
Division of Preclinical Innovation [DPI]
U.S. Environmental Protection Agency [EPA]
National Institutes of Environmental Health Sciences [NIEHS]
National Toxicology Program [NTP]
U.S. Food and Drug Administration [FDA]
CREB (cyclic-AMP Responsive Element Binding Protein) is a cellular transcription factor. It binds to certain DNA sequences called cAMP Responsive Elements (CRE) and regulates the transcription of the genes. […] This cell line can be used to find agonists/antagonists of the cyclic AMP signaling pathway. The activation of the report gene under culture conditions can be detected by fluorescence intensity. This cell line has been used to screen the Tox21 10K compound library to identify agonists that induce oxidative stress. The cytotoxicity of the Tox21 compound library against the CRE-bla cell line was tested in parallel by measuring the cell viability using CellTiter-Glo assay (Promega, Madison, WI) in the same wells.
Tox21 Assay Protocol Summary:
CRE-bla Hek 293T cells were suspended in assay medium (DMEM containing 10% dialyzed FBS, 0.1 mM NEAA, 1 mM sodium pyruvate and 25 mM HEPES) and dispensed at 2,000 cells/5 uL /well into 1536-well black wall/clear bottom plates using a Multidrop Combi (ThermoFisher Scientific, Waltham, MA) dispenser. After the assay plates were incubated at 37 C/5% CO2 for 18 hrs, 23 nL of compounds dissolved in DMSO, positive controls or DMSO only was transferred to the assay plate by a pintool workstation (Kalypsys, San Diego, CA). After the plates were incubated at 37 C/5% CO2 for 3 hrs, 1 uL of LiveBLAzer B/G FRET substrate (Invitrogen, Carlsbad, CA) was added to each well using Bioraptr Flying Reagent Dispenser (FRD, Aurora Discovery, San Diego, CA). The plates were incubated at room temperature for 2 h, then fluorescence intensities were measured using an Envision plate reader (PerkinElmer, Shelton, CT) at Excitation 405nm, Emission 460nm and 530nm. The % activity was determined from the ratio of 460nm/530nm. For cell viability readout that measures cytotoxicity, 4 uL /well of CellTiter-Glo reagent was added into the assay plates using Bioraptr FRD. After 30 min incubation at room temperature, the luminescence intensity in the assay plates was measured using a ViewLux (PerkinElmer, Shelton, CT) plate reader.
Potency means the concentration at half of the fitted maximal effect.

Row | SMILES | Potency
1 | CC(C)(C)C1CCC(=O)CC1 | inactive
2 | CNCCC(Oc1ccccc1OC)c1ccccc1 (stereo not given) | inactive
3 | CC1(C)Oc2ccc(C#N)cc2[C@@H](N2CCCC2=O)[C@@H]1O | inactive
4 | O=C(OCc1ccccc1)c1ccccc1O | inactive
5 | O=CC=C(c1ccccc1)c1ccccc1 | inactive
6 | CCN(Cc1cccc(S(=O)(=O)O)c1)c1ccc(C(=C2C=CC(=[N+](CC)Cc3cccc(S(=O)(=O)[O-])c3)C=C2)c2ccccc2)cc1 | inactive
7 | CCCCCCCCCCCCN1CCOCC1 | inactive
8 | ClC1=C(Cl)C(Cl)(Cl)C(Cl)=C1Cl | inactive
9 | NCCNCCO | inactive
10 | CC1CCc2c(N3CCC(O)CC3)c(F)cc3c(=O)c(C(=O)O)cn1c23 (stereo not given) | inactive
11 | Nc1ccccc1[N+](=O)[O-] | inactive
12 | O=C1O[C@H]([C@H](O)CO)C(O)=C1O | inactive
13 | CC(=O)OCCOC(C)=O | inactive
14 | Cc1ccnc2c1NC(=O)c1cccnc1N2C1CC1 | inactive
15 | Cc1cccc(C)c1NC(=O)CN1CCCCCC1 | inactive
16 | CC(C)=CCC1=C(O)c2ccccc2C(=O)C1=O | inactive
17 | CCC(CC)Nc1ccc(C)c(C)c1 | inactive
18 | Cc1ccc(N)cc1S(=O)(=O)O | inactive
19 | O=C(O)COc1ccc2ccccc2c1 | inactive
20 | Clc1cc(Cl)c(-c2c(Cl)c(Cl)cc(Cl)c2Cl)cc1Cl | inactive

Row | SMILES | Potency
21 | Cc1c(C)c2c(c(C)c1OC(=O)CCC(=O)O)CC[C@@](C)(CCC[C@H](C)CCC[C@H](C)CCCC(C)C)O2 | inactive
22 | Cc1cc2c(OCC(CNC(C)(C)C)OC(=O)c3ccccc3)cccc2[nH]1 (stereo not given) | inactive
23 | CCCCCCCCCCCCCCCC[N+](C)(C)CC | 54.6 µM (active) and 26.6 µM (active)
24 | O=S(=O)(O)CO | inactive
25 | O=c1cc(CO)occ1O | inactive
26 | c1ccc2c(c1)CCC2 | inactive
27 | NCCc1ccc(O)c(O)c1 | inactive
28 | Cc1ccc2nc(N)[nH]c(=O)c2c1Sc1ccncc1 | inactive
29 | CCCOC(=O)c1cc(O)c(O)c(O)c1 | inactive
30 | O=C1Nc2ccc(Cl)cc2[C@@](C#CC2CC2)(C(F)(F)F)O1 | inactive
31 | O=C(O)Cc1ccc2c(c1)C(=O)c1ccccc1CO2 | inactive
32 | C1OCOCO1 | inactive
33 | NC(=NCCCCCCN=C(N)/N=C(\N)Nc1ccc(Cl)cc1)/N=C(\N)Nc1ccc(Cl)cc1 | 48.1 µM (active)
34 | c1ccc2c(c1)ccc1c3ccccc3ccc21 | inactive
35 | CCOC(=O)NCCC[Si](OCC)(OCC)OCC | inactive
36 | CCCCCCCCCCCCCO | inactive
37 | CCOCC(=O)O | inactive
38 | CCN(CCO)c1cccc(C)c1 | inactive
39 | Cc1cccc(CN2CCN(C(c3ccccc3)c3ccc(Cl)cc3)CC2)c1 (stereo not given) | inactive
40 | OCCOc1cccc(OCCO)c1 | inactive
